Screens: PubChem BioAssay, National Center for Advancing Translational Sciences (NCATS)
In the library only some 19% were active in any assay of this set; here they are far more common.
HepG2 viability – kills HepG2 cells in TGF-b inhibitor counter-screen. HepG2 CAGA-GFP viability, ATP luminescence, 18 h. Potency, µM (series often up to 46.1 µM), for the others: at the highest dose activity change, negative = cytotoxicity, usual class: cytotoxic. 0.76% of 410,000 active. AID 588856; further: potency means the concentration at half of the fitted maximal effect
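HepG2 CAGA-GFP cells (1000/well, DMEM with 1% FBS) received compound, then TGF-beta at 500 pg/mL final, and were incubated 18 hours at 37 degrees C. Viability was read by CellTiter-Glo luminescence. Media-only wells were set as complete cell-killing and DMSO as no toxicity.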
IL-1B inflam inh – inhibitors of inflammasome signaling (IL-1 beta secretion); activity change, % at 57.5 µM; 4.7% of 360,000 active; THP-1 LPS/ATP IL-1B secretion, AlphaLISA, 16 h; stronger effect = lower value; in the data active means activity change below about -50%; inconclusive means mostly about -30% to -49%; further: on the % scale 0 is the no-effect control and ±100 the full control effect
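Secreted IL-1B measured by AlphaLISA bead assay after 16 h compound exposure of THP-1 cells; compounds (final up to 57.5 uM) added 1 h before LPS (250 ng/mL) and ATP (1.25 mM) stimulation; lower signal means less secretion.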
TDP1 cell noCPT – qHTS for Inhibitors of human tyrosyl-DNA phosphodiesterase 1 (TDP1): qHTS in cells in absence of CPT | DT40 Tdp1-/- hTDP1 cells, no CPT, ATP luminescence, 48 h | Potency, µM (highest dose often 46.2 µM), for the others: at the top dose activity change, negative = growth inhibition, hits mostly inhibitors | 15% of 420,000 active | AID 686978, 2013; further: potency means the concentration at half of the fitted maximal effect; on the % scale 0 is the no-effect control and ±100 the full control effect; nearly all actives have a fitted effect of over 55% in size
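No-CPT arm: Tdp1-/-;hTDP1 DT40 cells (400/well) plus compounds, incubated ≥48 hr at 37 °C. Readout CellTiter-Glo luminescence.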
ASM inhibitor – human S-ASM enzyme inhibition; Potency, µM (series often up to 57.5 µM), inactives show at the highest dose activity change, negative = inhibition, hits mostly inhibitors; P17405; 0.006% of 340,000 active; placental ASM, HMU-PC fluorogenic substrate, 60 min; further: potency means the concentration at half of the fitted maximal effect
Target sequence (P17405 47-631 limits assumed): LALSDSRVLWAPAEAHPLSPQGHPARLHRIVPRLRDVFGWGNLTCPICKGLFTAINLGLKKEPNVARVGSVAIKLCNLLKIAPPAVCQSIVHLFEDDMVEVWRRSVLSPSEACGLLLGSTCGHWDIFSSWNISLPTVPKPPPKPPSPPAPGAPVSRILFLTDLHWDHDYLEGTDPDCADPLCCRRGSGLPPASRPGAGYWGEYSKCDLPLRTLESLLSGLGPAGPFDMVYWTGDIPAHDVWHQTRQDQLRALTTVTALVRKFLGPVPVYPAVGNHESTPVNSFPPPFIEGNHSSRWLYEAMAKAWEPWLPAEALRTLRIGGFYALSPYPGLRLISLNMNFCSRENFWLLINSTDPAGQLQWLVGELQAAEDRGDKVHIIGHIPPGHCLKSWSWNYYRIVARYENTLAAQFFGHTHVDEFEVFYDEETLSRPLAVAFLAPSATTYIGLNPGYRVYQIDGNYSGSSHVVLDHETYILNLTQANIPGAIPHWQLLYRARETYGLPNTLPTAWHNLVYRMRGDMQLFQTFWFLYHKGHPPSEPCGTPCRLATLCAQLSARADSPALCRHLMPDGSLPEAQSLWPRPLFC
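Human placenta-derived ASM enzyme was preincubated with compound for 10 minutes at room temperature, then given fluorogenic substrate HMU-PC0 (9 uM final) for 60 minutes at 37 °C; a pH 10 stop preceded fluorescence reading at Ex 386/Em 447 nm.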
TGFb SMAD3 inh – TGF-b pathway inhibition | HepG2 CAGA-GFP TGF-b/SMAD3 reporter, GFP fluorescence, 18 h; TGF-beta stimulated, 500 pg/mL final | Potency, µM (titrated, usually from 46.1 µM), without a hit: at the highest dose activity, negative = inhibition, usual class: inhibitors | 1.2% of 410,000 active; further: potency means the concentration at half of the fitted maximal effect; on the % scale 0 is the no-effect control and ±100 the full control effect; nearly all actives have a fitted effect of over 65% in size
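HEPG2 CAGA-GFP cells (1000/well, DMEM with 1% FBS) were pre-incubated 2 h at 37 degrees C, given compound by pin tool, then stimulated with TGF-beta at 500 pg/mL final for 18 h before per-cell GFP fluorescence imaging.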
TDP1 cell CPT – DT40-hTDP1 cell growth loss with CPT; chicken DT40 Tdp1-/-;hTDP1 cells + 20 nM CPT, ATP luminescence, 48 h; Potency, µM (doses to about 46.2 µM), for inactives: top-dose activity change, negative = growth inhibition, usual class: inhibitors; 12% of 420,000 active; further: potency means the concentration at half of the fitted maximal effect; on the % scale 0 is the no-effect control and ±100 the full control effect; nearly all actives have a fitted effect of over 55% in size
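Cell growth measured by CellTiter-Glo luminescence after a minimum 48 h, 37 C compound exposure with 20 nM CPT in Tdp1-knockout DT40 cells stably expressing hTDP1, seeded 400/well; qHTS titration format.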
An asterisk follows results filed as active; i = inactive; ? = inconclusive; / = no result given; [ ] = dose if it differs, or a comment. Unless noted, the call rests on the fitted dose curve; in most records, active means well fitted curve in the direction sought with a large enough effect; inconclusive means small, poorly fitted or top-dose-only effect, or another doubt; inactive means no such curve, though single readings can be large; an effect the other way counts as inactive or inconclusive.

SMILES	HepG2 viability	IL-1B inflam inh	TDP1 cell noCPT	ASM inhibitor	TGFb SMAD3 inh	TDP1 cell CPT
O=C(CSc1ccc(Cl)cc1)N1CCC(c2nc3ccccc3s2)CC1	-52%	-2	?	-14%	?	26µM*
CCc1ccc(NC(=O)c2ccc3c(c2)c(C)c(C)n3Cc2ccccc2)cc1	-28%	/	5.2µM*	/	-21%	5.8µM*
CCOC(=O)/C(=N\Nc1ccccc1Cl)N1CCN(Cc2ccccc2)CC1	-17%	-18	?	1%	-10%	?
CC(C)C(=O)Nc1ncc(Cc2cccc(Cl)c2)s1	-27%	-72*	?	0%	1%	?
O=C(CSc1nnc(NC(=O)C2CC(=O)N(c3ccc(F)cc3)C2)s1)NCc1ccco1 (stereo not given)	-2%	-6	-9%	-5%	29%	-15%
NC(=O)C1(N2CCCCC2)CCN(c2nc(-c3ccccc3)cs2)CC1	-28%	-8	16µM*	5%	7%	21µM*
COc1ccc(OC)c(-c2cc(C3CCN(c4cc(Cl)nc(N)n4)CC3)[nH]n2)c1	-30%	-6	21µM*	-17%	?	13µM*
CCN(C(=O)CN1C(=O)COc2ccc(S(=O)(=O)N3CCOCC3)cc21)c1cccc(C)c1	-55%	/	18µM*	/	-1%	?
O=C(N1CCCC1)C12CC3CC(CC(Cl)(C3)C1)C2	0%	25	?	7%	0%	?
Cc1cccc(C)c1NC(=O)C(c1ccccc1)n1c(-c2ccccc2)nc2ccccc21 (stereo not given)	/	-19	?	/	/	?
COCCn1c(=O)[nH]c2cc(C(=O)NCCN3CCN(c4cccc(Cl)c4)CC3)ccc2c1=O	-25%	22	3.3µM*	111%	-8%	15µM*
CC(=O)C(C(c1ccccc1)c1c[nH]c2ccccc12)[N+](=O)[O-] (stereo not given)	-37%	28	5.8µM*	-8%	?	6.5µM*
CCOc1ccc(CCNC(=O)C(O)c2ccccc2)cc1 (stereo not given)	7%	15	-28%	-2%	9%	4%
COC(=O)c1c(OCc2ccccn2)cc(=O)n2c1CCN(Cc1cccc(C(F)(F)F)c1)CC2	/	/	-8%	/	/	7%
Cn1nc(C(F)(F)F)c(C#N)c1N1CCN(c2ccccn2)CC1	-6%	18	?	2%	-1%	-23%
CC1CCN(c2oc(-c3cccs3)nc2S(=O)(=O)c2ccc(Cl)cc2)CC1	-4%	/	13µM*	/	?	?
COc1ccc(F)cc1-c1cc(C(=O)NCc2cc(C(F)(F)F)cc(C(F)(F)F)c2)[nH]n1	-38%	-12	?	/	?	18µM*
COc1cc(OC)cc(C(=O)NC(=S)Nc2ccc(N3CCCC3)cc2)c1	-7%	0	8.2µM*	-10%	-6%	15µM*
CCOc1ccc(CCNC(=O)C2CCCN(c3ncnc4c3nc3n4CCCCC3)C2)cc1 (stereo not given)	-8%	-12	23µM*	-2%	3%	?
C=CCn1cnc2c(c1=O)c1nc3ccccc3nc1n2/N=C/c1ccccn1	-16%	-65*	21µM*	79%	0%	16µM*
COc1ccc(C=C(C(=O)O)c2ccc(OC)cc2)cc1	-3%	-1	7%	-2%	-6%	10%
CCc1nnc(NC(=O)CSc2nc3cc(OC)ccc3cc2C)s1	3%	-7	8.2µM*	1%	0%	-28%
Cc1c(C(=O)Nc2ccccc2Br)oc2ccc(S(=O)(=O)N3CCOCC3)cc12	-23%	/	1%	/	0%	-13%
COc1cc(OC)c(NC(=O)CCCn2nc(C)c3c(C)n(-c4ccccc4)nc3c2=O)cc1Cl	-5%	/	?	/	-26%	?
CCn1ccnc1CNCc1cn(-c2cc(C)ccc2C)nc1-c1ccccc1	-34%	-13	?	0%	-14%	?
SMILES	HepG2 viability	IL-1B inflam inh	TDP1 cell noCPT	ASM inhibitor	TGFb SMAD3 inh	TDP1 cell CPT
Nc1cccc(-c2c[nH]c3ncc(-c4cccnc4)cc23)c1	-32%	-55*	21µM*	24%	?	8.2µM*
O=c1[nH]c(Nc2ccccc2)cc2cc(Br)ccc12	-38%	36	18µM*	45%	-42%	?
N#C/C(=C\c1c(N(Cc2ccccc2)Cc2ccccc2)nc2ccccn2c1=O)C(N)=O	-14%	?	?	/	0%	?
CCOC(=O)C(CCCCC(NC(C)=O)(C(=O)OCC)C(=O)OCC)(NC(C)=O)C(=O)OCC	24%	0	-15%	2%	12%	16%
COc1cc(OC)cc(C(=O)NNC(=S)NC(=O)c2cccnc2)c1	-2%	0	3.7µM*	-2%	10%	?
O=C(CSc1nnc(-c2ccc(F)cc2)o1)N1CCCc2ccccc21	-3%	/	18µM*	/	-27%	?
Cc1ccc(S(=O)(=O)CCC(=O)NCCc2ccc(Cl)cc2)cc1	-19%	-12	3%	0%	-17%	-12%
Cc1ccc(NCCCCO)cc1C	-5%	0	?	0%	-13%	6%
Cc1ccc(-n2c3nc(=O)n(C)c(=O)c-3cc3c(Cl)cccc32)c(C)c1	1%	/	?	/	7%	-15%
CCC(=O)Nc1cccc(NC(=S)NC(=O)c2cccc(C)c2)c1	-12%	24	?	-8%	?	?
O=S(=O)(Nc1ccccc1)c1ccc(NS(=O)(=O)c2c(F)cccc2F)cc1	-3%	18	-2%	-3%	13%	8%
